Tau fluor cs = counter-screen for tau fibril formation inhibitors; tau K18 P301L Alexa594 fluorescence, heparin fibrillization; Potency, µM (highest dose often 57.7 µM), inactives show top-dose activity change, negative = decrease; 0.93% of 280,000 active; AID 1463; further: nearly all actives have a fitted effect of over 55% in size
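Human tau K18 P301L (15 uM unlabeled, 0.24 uM Alexa 594-labeled) in 100 mM sodium acetate pH 7 with 20 uM heparin, 6 hr at 37 C. ThT 30 uM added, 1 hr ambient; Alexa 594 FP and total fluorescence read at 555/632 nm.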
TRb-SRC2 inh = inhibitors of human thyroid hormone receptor beta-SRC2 interaction | P10828 | TRbeta-SRC2 peptide binding, fluorescence polarization; receptor liganded with 1 µM T3 | Potency, µM (titrated, usually from 106 µM), without a hit: at the highest dose activity change, negative = inhibition, actives largely listed as inhibitors | 0.065% of 280,000 active | AID 1469;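 further: plate controls were bound peptide for no effect and peptide without receptor for full effect; nearly all actives have a fitted effect of over 50% in size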
Target sequence (P10828 whole entry, looked up): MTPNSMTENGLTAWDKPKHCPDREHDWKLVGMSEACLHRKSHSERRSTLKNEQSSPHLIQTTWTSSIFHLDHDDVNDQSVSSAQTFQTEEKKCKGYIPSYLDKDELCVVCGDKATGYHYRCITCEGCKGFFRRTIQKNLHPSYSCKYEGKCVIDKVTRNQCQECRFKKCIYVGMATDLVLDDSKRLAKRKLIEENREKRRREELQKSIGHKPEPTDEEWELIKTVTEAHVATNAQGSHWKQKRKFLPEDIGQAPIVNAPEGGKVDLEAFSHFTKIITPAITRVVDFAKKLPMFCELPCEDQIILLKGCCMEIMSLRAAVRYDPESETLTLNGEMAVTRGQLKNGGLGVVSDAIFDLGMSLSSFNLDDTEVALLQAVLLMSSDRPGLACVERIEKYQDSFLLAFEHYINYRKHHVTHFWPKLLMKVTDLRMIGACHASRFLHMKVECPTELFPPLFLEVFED
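Polarization signal, normalized between peptide-alone and full complex controls, measured compound effects on T3-liganded human TRb LBD (0.6 uM) binding 20 nM Texas Red SRC2 peptide after 5 hr.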
Tau FP inhib = inhibitors of human tau fibril formation; P10636; K18 P301L tau heparin fibrillization, Alexa594 FP, 6 h; Potency, µM (top dose mostly 57.7 µM), for inactives: at the top dose activity, negative = inhibition, usual class: inhibitors; 0.39% of 280,000 active; AID 1468; further: nearly all actives have a fitted effect of over 55% in size
Target sequence (P10636 561-689 P618L limits assumed): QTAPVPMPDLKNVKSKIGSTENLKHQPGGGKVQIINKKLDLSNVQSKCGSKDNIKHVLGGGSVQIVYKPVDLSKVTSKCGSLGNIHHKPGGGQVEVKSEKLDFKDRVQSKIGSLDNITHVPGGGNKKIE
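Heparin (20 uM) drove fibril formation of recombinant tau K18 P301L, 15 uM unlabeled with 0.24 uM Alexa 594 label, for 6 hr at 37 C in 100 mM sodium acetate pH 7. Fluorescence polarization (555/632 nm) read 1 hr after 30 uM ThT.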
Tau fibril ThT = blocks human tau fibril formation measured by thioflavin T; recombinant tau K18 P301L (four-repeat tau fragment), heparin-induced fibrillization, ThT fluorescence; Potency, µM (series often up to 57.4 µM), for inactives: at the highest dose activity, negative = inhibition, actives largely listed as inhibitors; 2.1% of 270,000 active; further: nearly all actives have a fitted effect of over 55% in size
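Heparin-induced fibrillization of the P301L-mutant K18 repeat-domain fragment of human tau was followed by ThT binding in quantitative high-throughput format.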
TexasRed fluor = alters Texas Red total fluorescence, flagging assay interference; TRb/SRC2 Texas Red total fluorescence interference; Potency, µM (highest dose often 106 µM), for the others: top-dose fluorescence change, negative = quenching; 0.29% of 280,000 active; AID 1479; active means well fitted curve in either direction with a large enough effect; inconclusive means small, poorly fitted or top-dose-only effect
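Flags fluorescent or light-absorbing compounds by total fluorescence, S + 2P, at 555 nm excitation and 632 nm emission. Mixture: 20 nM Texas Red SRC2 peptide, 0.6 uM human TRb LBD, 1 uM T3, 5% DMSO; compound exposure 5 h at ambient temperature.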
The depositor's hits bear a star; ? = inconclusive; . = not tested or not shown; ! = not active in a repeat; [ ] = dose if it differs, or a comment. Most compounds without a hit are left out; they make up all but 3% or so of the library. Unless noted, the call rests on the fitted dose curve; in most records, active means well fitted curve in the direction sought with a large enough effect; inconclusive means small, poorly fitted or top-dose-only effect, or another doubt; inactive means no such curve, though single readings can be large; an effect the other way counts as inactive or inconclusive. Unless noted, on the % scale 0 is the no-effect control and ±100 the full control effect; potency means the concentration at half of the fitted maximal effect.

SMILES	Tau fluor cs	TRb-SRC2 inh	Tau FP inhib	Tau fibril ThT	TexasRed fluor
CCCC/C=C/[C@H](c1ccccc1)[C@H](CO)Cc1ccc2ccccc2c1	.	-1%	.	.	-2%
O=C(NC1(C(F)(F)F)N=C(c2ccccc2)N(Cc2ccccc2)C1=O)c1ccc(F)cc1 (configuration not stated)	-25%	-2%	-11%	-5%	-30%
COc1cc(-c2nc3ccc(Cl)cn3c2Nc2ccc3c(c2)OCO3)ccc1O	14µM*[quencher]	-7%	11%	?	-5%
COc1ccc(-c2cnc(N)nc2-c2ccc(OCc3ccccc3)cc2O)cc1	?	3%	?	-11%	0%
O=c1cc(-c2ccc(Cl)cc2)oc(=O)[nH]1	-2%	2%	-1%	-6%	-2%
O=C(Cn1c(=O)c2ccccc2n(CC(=O)Nc2ccc(Cl)cc2)c1=O)NCCc1ccccc1	9%	-7%	?	10%	0%
CC1=NN(c2ccccc2)C(=O)C1C=Nc1ccc(N(C)C)cc1 (configuration not stated)	?	?	5%	7.9µM*	12%
Cc1cc(NC(=O)c2cc(-c3ccco3)on2)n(-c2ccccc2)n1	-2%	-16%	-2%	-13%	-1%
CC(=O)c1cccc(NC(=O)Nc2sc3nc4n(c(=O)c3c2C)CCC(C)CC4)c1 (configuration not stated)	11µM*[quencher]	3%	?	?	-26%
Cc1cc(C)n2nc(CNC(=O)c3cccc(Cl)c3)nc2n1	-4%	-9%	9%	-3%	-1%
CC(C)(C)c1ccc(C(=O)NCC(c2cccnc2)N2CCc3ccccc3C2)cc1 (configuration not stated)	?	2%	6%	?	11µM*[quencher]
COc1ccc(C2=C(Nc3ccccc3)c3ccccc3C2=O)cc1	?	-15%	9%	?	3%
Oc1ccc(-c2csc(-c3cccnc3)n2)cc1O	?	4%	11%	.	-7%
O=C(NCCn1cc(SCc2ccc(Cl)cc2)c2ccccc21)c1cccs1	8.9µM*[quencher]	12%	-19%	?	2%
CC(=O)[C@@H]1[C@@H](C(=O)c2ccc(C)cc2)[C@]2(C(=O)Nc3ccccc32)[C@H]2C=Cc3cc(F)ccc3N12	?	-1%	?	14µM*	0%
Cc1cc(NC(=O)N2CCC(CN3CCOCC3)CC2)ccc1Br	4%	-17%	-10%	5%	79µM*[quencher]
Cc1ccc(-c2noc(-c3nnn(CC(=O)Nc4cc(Cl)ccc4C)c3N)n2)cc1	-9%	-3%	-3%	4%	0%
O=S(=O)(Nc1ccc(-c2ccc(N3CCCC3)nn2)cc1)c1cccc(C(F)(F)F)c1	-29%	-8%	9%	-8%	708µM*[quencher]
C/C(=N\NC(=O)c1ccc(C)cc1C)c1ccc2c(c1)Nc1ccccc1S2	18µM*[quencher]	-1%	?	14µM*	1%
Cc1cccc2c1NC(=O)/C2=C\C(=O)c1cccs1	-26%	1%	6%	22µM*	0%
CC(Sc1ccc(Cl)cc1)C(=O)Nc1ccccc1-c1ccccc1 (configuration not stated)	-1%	-12%[53 µM]	1%	1%	25µM*[quencher]
O=C(COc1ccc(Cl)cc1)Nc1sc2c(c1C(=O)Nc1cccc(Cl)c1)CCCC2	-8%	3%	?	13µM*	6%
Cc1c(C(=O)Nc2ccccc2)sc2nc(-c3cc4cc(Cl)ccc4oc3=O)[nH]c(=O)c12	5%	6%	5%	0%	-26%
O=C(Nc1nnc(S(=O)(=O)N2CCN(c3ccc(F)cc3)CC2)s1)c1ccc(Cl)cc1	-22%	2%	-8%	?	?
O=C(O)c1cc2ccccc2cc1O	.	1%[201 µM]	.	.	-6%[201 µM]
SMILES	Tau fluor cs	TRb-SRC2 inh	Tau FP inhib	Tau fibril ThT	TexasRed fluor
O=[N+]([O-])c1cccnc1N1CCC(c2cc(-c3ccc(Cl)cc3Cl)n[nH]2)CC1	?	-7%	-9%	13µM*	-4%
O=[N+]([O-])c1ccc(N2CCCCC2)nc1N1CCCCC1	-22%	-2%	0%	?	-1%
CC1CCCCN1C(=O)c1ccc2c(c1)N(Cc1ccc(F)cc1)C(=O)c1ccccc1S2(=O)=O (configuration not stated)	-19%	6%	-5%	-3%	-7%
O=C(CSc1nnc(NC2CCCCC2)s1)Nc1ccc2c(c1)C(=O)c1ccccc1C2=O	8.9µM*[quencher]	5%	?	?	-4%
CCOc1ccc(-c2nnc(SCC(=O)Oc3ccccc3)o2)cc1	-12%	-2%	-1%	-9%	-3%
COc1ccc(NC(=O)C2=C(C)Nc3nc(CCCO)nn3C2c2ccc(O)cc2)cc1 (configuration not stated)	3%	4%	2%	-3%	-17%
CCOC(=O)c1c(C)[nH]c(C)c1S(=O)(=O)N(C)CC(=O)Nc1cc(Cl)ccc1OC	?	-1%	5%	-17%	-3%
O=C(Nc1ccccc1C(=O)OCc1cc(=O)n2ccsc2n1)c1ccc(Cl)cc1	-7%	1%	-13%	6%	-1%
C=CCCC(=O)Nc1nc(C)c(-c2csc(Nc3ccccc3OC)n2)s1	13µM*[quencher]	-2%	?	7.1µM*	0%
COn1c(C)c(C)c2c3nonc3ccc21	?	?	?	14µM*	-1%
COc1cccc(C(=O)Nc2cc(-c3cn4cccnc4n3)ccc2C)c1OC	-2%	1%	-4%	-1%	-11%
Oc1cccc(NC(=S)N=Nc2c(O)[nH]c3ccc(Br)cc23)c1	11µM*[quencher]	2%	-2%	6.3µM*	-9%
Cc1oc(=O)c(NC(=O)c2ccccc2)cc1C(=O)c1ccccc1	-14%	-12%	?	25µM*	-1%
COc1ccc(/C=N/NC(=O)CCn2c3ccccc3c3ccccc32)cc1O	18µM*[quencher]	-1%	-10%	?	0%
Cc1ccc(NC(=O)C(=O)Nc2ccc(C)cn2)nc1	-7%	2%	3%	?	-3%
O=C(Nc1ccc(Cl)cc1Cl)NC1CCN(S(=O)(=O)c2ccc(F)cc2)CC1	?	1%	25µM*	.	0%
CC(=O)c1cc(NC(=O)c2ccccc2)c(=O)oc1C	-14%	-2%	?	28µM*	-3%
Cn1nnnc1SCCCNCc1cccc(OCc2ccc(F)cc2)c1	-15%	-26%	-5%	-5%	0.89µM*[quencher]
O=C(COc1cccc2cccnc12)N/N=C/c1ccccc1O	-10%	-1%	-7%	?	-2%
O=C(Nc1nc(=O)[nH]s1)c1ccccc1	-5%	-2%	-5%	-9%	-1%
Cc1ccc(NC(=O)c2oc3ccc4c(c3c2C)C(=O)CC(C)(C)O4)c(C)c1	-14%	-3%	-13%	-10%	-2%

Bioassay records as filed in PubChem.
